# According to PubChem BioAssay (Tox21):
# Inconclusive results are not listed. A number with no mark means an inactive call. The source made the active and inactive calls. Calls follow the shape of the dose curve; as a rule, active = well fitted activation curve with a large enough effect in the signal ratio in the repeat runs (not every such curve was filed as active); inconclusive = weak or mixed curves, or effect the other way; inactive = flat fitted curve, though single readings scatter; the % refers to the signal ratio.
# Assay: qHTS assay to identify small molecule agonists of the endoplasmic reticulum stress response signaling pathway (AID 1159516)
# Details: ESRE-bla HeLa, ER stress beta-lactamase reporter, 5 h; series mostly up to 61 µM
# Source text: National Center for Advancing Translational Sciences [NCATS]
# NIH Chemical Genomics Center [NCGC]
# U.S. Environmental Protection Agency [EPA]
# National Institutes of Environmental Health Sciences [NIEHS]
# National Toxicology Program [NTP]
# U.S. Food and Drug Administration [FDA]
# Endoplasmic Reticulum (ER) plays an important role in cellular signaling, protein folding/maturation, stress response, lipid biosynthesis, calcium storage and release etc. Under stress conditions, proteins in ER misfold or unfold, and leading to the expression of ER stress responsive genes. ER stress has been associated with a variety of pathophysiological conditions such as cancer, inflammation, neurodegenerative diseases, diabetes, ischemic heart disease etc. To identify the compounds that induce ER stress response, an ER stress reporter cell line, CellSensor ESRE-bla HeLa (Life Technologies, Carlsbad, CA) containing a beta-lactamase reporter gene under control of the Endoplasmic reticulum Stress Response Element (ESRE) was used to screen Tox21 10K compound library.
# Tox21 Assay Protocol Summary:
# ESRE-bla HeLa cells were dispensed at 1,500 cells/6 uL of assay medium per well into black wall/clear-bottom 1536-well plates using a Multidrop Combi (ThermoFisher Scientific, Waltham, MA) dispenser. After the assay plates were incubated at 37 C and 5% CO2 for an overnight, 23 nL of compounds dissolved in DMSO, positive controls or DMSO only was transferred to the assay plate by a Pintool station (Kalypsys, San Diego, CA). The assay plates were incubated at 37 C and 5% CO2 for 5 hr. One uL of LiveBLAzer B/G FRET substrate (Life Technologies) was added using a Flying Reagent Dispenser (Aurora Discovery, San Diego, CA) and the plates were incubated at room temperature for 2 hr. Fluorescence intensity (405 nm excitation, 460 nm and 530 nm emissions) was measured using an Envision plate reader (PerkinElmer, Shelton, CT).
# % is scaled to controls: 0 for no effect and ±100 for the full control effect.
SMILES,outcome,activation
Cc1nc2sccn2c(=O)c1CCN1CCC(=C(c2ccc(F)cc2)c2ccc(F)cc2)CC1,inactive,–
CCCCCCOC(=O)c1ccccc1,inactive,–
CC(C)=CCCC(C)C=O (stereo not given),inactive,–
CC(C)Cc1nccs1,inactive,–
Cc1c(Cl)cccc1[N+](=O)[O-],inactive,–
C=CC(=O)NC(C)(C)C,inactive,–
Cc1ccc2ccccc2c1[N+](=O)[O-],inactive,–
CCC1=C(C)CN(C(=O)NCCc2ccc(S(=O)(=O)NC(=O)NC3CCC(C)CC3)cc2)C1=O (stereo not given),inactive,–
CCCCCCC/C=C/C=O,inactive,–
O=C(O)c1ccccc1-n1cc(C(=O)O)c(=O)c2cc(Nc3c(F)cc(F)cc3Cl)c(Cl)cc21,inactive,–
Nc1nc(Cl)nc2c1ncn2[C@H]1C[C@H](O)[C@@H](CO)O1,inactive,–
CC(=O)S[C@H](C(=O)N[C@H]1Cc2ccccc2[C@H]2CCC[C@@H](C(=O)O)N2C1=O)C(C)C,inactive,–
COc1ccc(C(=O)Nc2ccccc2)cc1[N+](=O)[O-],inactive,–
O=C(OC1C[C@H]2CC[C@@H](C1)[N+]21CCCC1)C(O)(c1ccccc1)c1ccccc1 (stereo not given in full),inactive,–
O=C(O)COCC(=O)O,inactive,–
Cc1c(N=C=O)cccc1N=C=O,inactive,–
CC1(C)[C@@H]2CC[C@]3(C2)[C@@H]1C(=O)CCC3(C)C,inactive,–
CCCCCCCCS,inactive,–
NC(=O)c1ccccc1,inactive,–
C[C@]12CCC(=O)C=C1[C@@H]1C[C@@H]1[C@H]1[C@@H]3[C@@H]4C[C@@H]4[C@@]4(CCC(=O)O4)[C@@]3(C)CC[C@@H]12,inactive,–

SMILES,outcome,activation
O=S(=O)(O)c1cc(Cl)c(Cl)cc1Cl,inactive,–
COC=O,–,-0.899% [at 6.95 µM]
COc1ccc(/C(C)=C/C(=O)O)c(OC)c1,inactive,–
Nc1ccc(C(=O)Oc2ccccc2)c(O)c1,inactive,–
FC(F)(Cl)C(F)(Cl)Cl,inactive,–
CC/C=C\CCO,inactive,–
COc1cc(C)c(Cc2cnc(N)nc2N)cc1OC,inactive,–
CC(C)C[C@H](NC(=O)[C@H](Cc1ccccc1)NC(=O)c1cnccn1)B(O)O,inactive,–
Cc1c(-c2cccnc2)c2ccccc2n1CCCCC(=O)O,inactive,–
CCCCCCCCCCCCCCCCN,inactive,–
CCOCCn1c(N2CCCN(C)CC2)nc2ccccc21,inactive,–
N#Cc1ccc(CC(=O)c2cccc(C(F)(F)F)c2)cc1,inactive,–
C(/C=C/C=C/Nc1ccccc1)=Nc1ccccc1,inactive,–
Clc1ccccc1-c1nc(-c2ccncc2)no1,inactive,–
O=C(OCCN1CCOCC1)c1cccnc1Nc1cccc(C(F)(F)F)c1,inactive,–
O=[N+]([O-])c1ccc(Cl)cc1Cl,inactive,–
COc1ccc(/C=C/c2cc(OC)cc(=O)o2)cc1,inactive,–
C/C(=C\C(C)CC(C)CC(C)C)C1CC(=O)OC1=O (stereo not given),inactive,–
Clc1nc2ccccc2nc1Cl,inactive,–
O=C(O)c1c2ccccc2cc2ccccc12,inactive,–
